Source: PubChem BioAssay (National Center for Advancing Translational Sciences (NCATS))
A selection: hits, their analogues and other compounds. The true share with any hit is near 2.4%.
TDP1 inh = qHTS Assay for Inhibitors of Tyrosyl-DNA Phosphodiesterase (TDP1) | Tyrosyl-DNA phosphodiesterase 1 (Homo sapiens), Q9NUW8 | recombinant TDP1, AlphaScreen DNA substrate cleavage | Potency, µM (doses to about 130 µM), for the others: at the top dose activity change, negative = inhibition, hits mostly inhibitors | 350,000 compounds, 0.28% hits; further: on the % scale 0 is the no-effect control and ±100 the full control effect; nearly all actives have a fitted effect of over 40% in size
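Signal: AlphaScreen proximity between streptavidin donor and anti-FITC acceptor beads on intact substrate. Reaction: Tdp1 1 nM, substrate 15 nM final, 5 min RT after 15 min compound preincubation.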
FEN1 inhibitor = qHTS Assay for the Inhibitors of Human Flap endonuclease 1 (FEN1); P39748; Recombinant FEN1 flap cleavage, fluorescence, 15 min; Potency, µM (doses to about 114 µM), for inactives: at the highest dose activity change, negative = inhibition, actives largely listed as inhibitors; 390,000 compounds, 0.35% hits; AID 588795, 2011; further: on the % scale 0 is the no-effect control and ±100 the full control effect; nearly all actives have a fitted effect of over 65% in size
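Nuclease activity of 10 nM FEN1 was measured after 15 min of room-temperature exposure to titrated compounds, by adding 50 nM flap substrate and reading plates at 0 and 15 min.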
POLI inh = qHTS for Inhibitors of Polymerase Iota. Pol iota fluorescent replication assay, 10 min. Potency, µM (highest dose often 115 µM), inactives show top-dose activity, negative = inhibition, hits mostly inhibitors. DNA polymerase iota (Homo sapiens), Q9UNA4. 390,000 compounds, 1% hits
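Fluorescent replication assay read twice, at 0 min and 10 min after adding 50 nM (final) substrate. Enzyme (10 nM) and compounds were first incubated 15 min at room temperature; enzyme-free buffer wells were negative controls.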
Pol eta inh = qHTS for Inhibitors of Polymerase Eta; recombinant Pol eta, fluorescent DNA replication assay; 390,000 compounds, 1.2% hits; Potency, µM (doses to about 114 µM), for inactives: at the top dose activity change, negative = inhibition, actives largely listed as inhibitors; further: on the % scale 0 is the no-effect control and ±100 the full control effect
Target sequence (Q9Y253 whole entry, looked up): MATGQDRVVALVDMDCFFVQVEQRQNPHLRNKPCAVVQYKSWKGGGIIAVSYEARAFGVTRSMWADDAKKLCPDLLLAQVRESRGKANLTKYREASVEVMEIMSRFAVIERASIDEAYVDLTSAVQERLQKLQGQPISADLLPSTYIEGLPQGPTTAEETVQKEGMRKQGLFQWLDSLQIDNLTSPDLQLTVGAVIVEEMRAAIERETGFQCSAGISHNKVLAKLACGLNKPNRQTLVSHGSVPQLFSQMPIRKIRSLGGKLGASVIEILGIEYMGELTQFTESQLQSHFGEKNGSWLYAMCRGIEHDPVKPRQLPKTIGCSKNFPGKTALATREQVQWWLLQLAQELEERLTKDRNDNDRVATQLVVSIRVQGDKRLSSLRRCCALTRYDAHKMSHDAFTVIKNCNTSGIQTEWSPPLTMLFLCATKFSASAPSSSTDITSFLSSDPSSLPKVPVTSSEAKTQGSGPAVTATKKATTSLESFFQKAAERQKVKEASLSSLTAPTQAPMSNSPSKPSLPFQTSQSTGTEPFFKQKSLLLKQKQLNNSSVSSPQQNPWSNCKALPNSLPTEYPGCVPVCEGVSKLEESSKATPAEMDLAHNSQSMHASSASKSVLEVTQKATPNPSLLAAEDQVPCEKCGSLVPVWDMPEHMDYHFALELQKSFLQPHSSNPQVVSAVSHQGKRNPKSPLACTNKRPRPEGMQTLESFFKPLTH
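Fluorescent replication assay: 50 nM final substrate added after a 15 min room-temperature compound preincubation with 10 nM enzyme. Signal taken at 0 min and again at 10 min.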
POLK inh = qHTS for Inhibitors of Polymerase Kappa | purified Pol kappa, fluorescent DNA synthesis assay, 10 min | Potency, µM (titrated, usually from 107 µM), inactives show top-dose activity, negative = inhibition, usual class: inhibitors | 400,000 compounds, 0.53% hits | AID 588579, 2011; further: on the % scale 0 is the no-effect control and ±100 the full control effect
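Inhibition of 10 nM Pol kappa is measured by a fluorescent read-out at 0 and 10 min following addition of 50 nM substrate (final), with a 15-min room-temperature compound preincubation.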
POLB inh = qHTS Assay for Inhibitors of DNA Polymerase Beta; Pol beta primer extension/strand displacement, fluorescence kinetic; Potency, µM (series often up to 114 µM), without a hit: top-dose activity change, negative = inhibition, usual class: inhibitors; AID 485314, 2010; 340,000 compounds, 1.3% hits; further: on the % scale 0 is the no-effect control and ±100 the full control effect
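Human Pol beta at 10 nM; strand-displacement substrate 50 nM final. Compound exposure 15 min at room temperature before start, reaction 10 min at room temperature.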
* = called active by the depositor; u = inconclusive; x = no result shown; ! = repeats disagree; [ ] = remark or other dose. The call rests on the fitted dose curve; in most records, active means well fitted curve in the direction sought with a large enough effect; inconclusive means small, poorly fitted or top-dose-only effect, or another doubt; inactive means no such curve, though single readings can be large; an effect the other way counts as inactive or inconclusive. Potency means the concentration at half of the fitted maximal effect.

SMILES	TDP1 inh	FEN1 inhibitor	POLI inh	Pol eta inh	POLK inh	POLB inh
CCc1cccc(NC(=O)CCc2nc3sc4c(c3c(=O)[nH]2)CCCC4)c1	x	3%	18µM*	32µM*	u	x
COc1ccc(CN2C(=O)N(c3ccccc3)C(=O)C2c2ccccc2)cc1COc1ccc(NC(C)=O)cc1 (configuration not stated)	0%	-15%	u	x	-1%	x
C/C(=N\NC(=O)c1ccc(-c2ccccc2)cc1)c1ccco1	-7%[0.0935 µM]	-2%	31%	-1%	-6%	15%
O=C(CCN1C(=O)/C(=C/c2ccc(Cl)cc2)SC1=S)Nc1ccc(C(=O)O)cc1	x	-3%	137%	-1%	-13%	37%
Nc1nc(-c2nn(Cc3ccccc3F)c3ncccc23)ncc1C1CC1	8%	x	x	x	12%[60.1 µM]	x
O=C(CSc1ccccc1)Nc1nnc(COc2ccc(Cl)cc2)s1	5%	-8%	40%	u	-25%	20µM*
Cc1cccc(N2CCN(c3ccc(C(=O)O)cc3NC(=O)c3cccc(Cl)c3)CC2C)c1 (configuration not stated)	0%	13%	-16%	0%	-7%	32µM*
CCCSCCCNC(=O)c1cc2n(n1)CCCN(Cc1ccc(C)cc1)C2=O	1%	19%	20%	-16%	-3%[60.1 µM]	4%
COc1ccc(Cn2c3nc4ccccc4nc3c3c(=O)n(Cc4ccco4)c(C)nc32)cc1	32µM*	x	x	x	x	10µM*
CCCOc1ccc(C(=O)Nc2ccc(S(=O)(=O)Nc3onc(C)c3C)cc2)cc1	6%	-2%	u	-1%	-20%	-3%
Cc1nc([N+](=O)[O-])cn1CC(=O)c1ccc2c(c1)OCCO2	x	-5%	-8%	x	9%	x
Cc1cc2nc(NC3=NCN(CCN4CCOCC4)CN3)nc(C)c2cc1C	0%	x	x	x	x	2%
COc1cc2nc(NC3CCN(C)CC3)nc(NC3CCN(C)CC3)c2cc1OC	x	45µM*	5%	x	11%	x
O=C(Cn1c(=O)n(Cc2ccccc2)c(=O)c2sc3ccccc3c21)Nc1ccc(F)cc1	4%	3%	3%	1%	-7%	u
O=C(NN1C(=O)c2ccc(-c3ccc4c(c3)C(=O)N(NC(=O)c3cccnc3)C4=O)cc2C1=O)c1cccnc1	-3%	-1%	50µM*	50µM*	-18%	u
COc1cccc(CNC(=O)CCn2cnc3ccccc3c2=O)c1	-9%	-7%	u	-10%	-5%[60.1 µM]	14µM*
Cc1ccc(NS(=O)(=O)c2c(C)nc3sccn3c2=O)c(Cl)c1	2%	-3%	8%	-11%	16%	9%
COc1cc(C2Nc3ccccc3-c3nnc(SCc4ccc(C)cc4)nc3O2)cc(OC)c1O (configuration not stated)	x	-21%	u	-3%	79µM*	-3%
CC1CCC(NC(=O)COC(=O)c2ccc3ncsc3c2)CC1 (configuration not stated)	1%	11%	u	-3%	-1%	x
CCN1CCN(c2cc(N3CCN(C(=O)c4ccco4)CC3)c3c4c(onc24)-c2ccccc2C3=O)CC1	9%	u	28µM*	-12%	-17%	-2%
CCc1ccccc1NC(=O)Cn1nnc(C(=O)NCc2ccccc2Cl)c1N	0%	16%	89µM*	-15%	u	71µM*
COC(=O)N1CCC2(CC1)CCN(c1cccc(-c3ccccc3)c1)CC2	x	x	x	x	0%[60.1 µM]	x
CC(/C=C1\SC(=S)N(CCCC(=O)Nc2ccc(C(=O)O)cc2)C1=O)=C\c1ccccc1	3%	-4%	u	32µM*	-27%	u
Cc1cc(/C=N/NC(=O)C(=O)NCc2ccccn2)c(C)n1-c1ccccc1	0%	-8%	177%	-17%	-4%	-16%
Cc1cc2[nH]c(=O)c(=O)[nH]c2cc1S(=O)(=O)N1CCN(c2cccc(Cl)c2)CC1	-5%	16%	u	0%	-18%	35µM*
SMILES	TDP1 inh	FEN1 inhibitor	POLI inh	Pol eta inh	POLK inh	POLB inh
COc1ccc(CCn2c(C)nc3c(c(=O)c4ccccc4n3C)c2=O)cc1	5%	50µM*	14%	-19%	-4%	-2%
CC1(C)OC(=O)C(=Cc2ccc(-c3ccc(S(N)(=O)=O)cc3)o2)C(=O)O1	x	-18%	u	50µM*	u	4%
O=C(Nc1ccc(-c2nc3ccccc3o2)cc1)c1cc(-n2cnnc2)ccc1Cl	8%[56.1 µM]	-18%	-173%	-7%	-3%	-3%
COc1cccc(-c2nnc(NC(=O)Cc3cccs3)s2)c1	u	6%	-1%	u	-27%	20µM*
COc1cccc(/C=N/Nc2nc(Nc3ccc([N+](=O)[O-])cc3)nc(N3CCCC3)n2)c1O	10%	-25%	u	22µM*	14µM*	u
Cc1cc2c(cc1C)N[C@]1(C[C@H]3CCCC(=O)N4CC[C@@H](C1)[C@@H]34)C(=Nc1ccccc1C)N2	x	-2%	-15%	x	14%	x
Cc1cccc(NC(=O)CSc2nc(NS(=O)(=O)c3ccccc3)cc(=O)[nH]2)c1	x	-4%	u	-4%	-28%	32µM*
CSCC[C@H](C=O)NC(=O)[C@H](CC(C)C)NC(=O)[C@H](CC(C)C)NC(C)=O	6%[56.1 µM]	x	x	x	-7%[19.4 µM]	x
O=C1C[C@@H](c2ccc(O)c(O)c2)Oc2cc(O[C@H]3O[C@@H](CO)[C@H](O)[C@@H](O)[C@@H]3O)cc(O)c21	-2%	x	x	x	21µM*	x
O=C(O)COc1ccccc1/C=C1\SC(=Nc2ccc(F)cc2)N(c2ccc(F)cc2)C1=O	5%	-34%	15%	56µM*	5%	-5%
CC1=NN(c2ccc(S(=O)(=O)O)cc2Cl)C(=O)C1	-1%	9%	u	u	-14%	-3%
O=c1cc(CSc2n[nH]c(-c3ccncc3)n2)nc2sccn12	-5%	3%	50µM*	u	u	10µM*
